The whole screen tested about 120,000 compounds, of which about 840 (0.7%) were called active. The list comes from a sample in which actives are over-represented; it also holds similar structures and randomly drawn compounds. Values without a mark were called inactive.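 How the source made its calls: active means inhibition above the batch mean plus 3 SD, and confirmed as a hit on visual image review (cut at about 43% in these data); inconclusive means passes the inhibition cutoff but fails visual image review; inactive means the rest.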

One may read the inhibition as the drop in the measured response relative to a control, in per cent.

The test is described as follows: E-selectin induction blockers in HUVEC – imaging, immunofluorescence, high content, primary screen (AID 1246).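 Further: 0% = TNF-stimulated DMSO wells and 100% = unstimulated control wells.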 The note with it: HUVEC TNFa-induced E-selectin immunofluorescence, at 2 µM, stronger effect = higher value.
As for `CCOC(=O)c1sc(=NC(=O)/C=C/c2cccs2)n(C)c1C`, the inhibition is -26.1%.

With `COc1ccc(Cc2nnc(NS(=O)(=O)Cc3ccccc3)s2)cc1`, the inhibition was 55.2%.

Consider `COCCCNCCOCCOc1ccc(Cl)cc1Br`, for which the inhibition is -28.3%.

`Cn1c(SCC(=O)Nc2ccc(Br)cc2F)nnc1-c1ccco1`: the inhibition was -23.6%.

As to `CCCS(=O)(=O)N1CCC(CCOc2ccccc2)(C(=O)OCC)CC1`, the inhibition was -12.3%.

Turning to `CCCCOc1ccc(N(CC(=O)NCC2CCCO2)C(=O)CCC(=O)Nc2cc(C)ccn2)cc1` (stereo not drawn), the inhibition is 13.7%.

Regarding `Cn1cc(-c2ccccc2)cc(C#N)c1=O`, the inhibition is 3.87%.

For `O=C(CSc1nc2ccccc2c(=O)n1CCCO)N1CCc2ccccc21`, the inhibition was -7.95%.

Regarding `CC(=O)Nc1ccc(C(=O)OCC(=O)Nc2ccc([N+](=O)[O-])cc2C(F)(F)F)cc1`, the inhibition is -7.06%.

As to `Cc1cc(Cl)ccc1N1C(=O)CC(SCCC(=O)O)C1=O` (stereo not drawn), the inhibition was -14%.

With `Cc1ccc(S(=O)(=O)N(C)C)cc1NC(=O)c1ccccc1Br`, the inhibition was 21.2%.

Take `Cc1cc(C)nc(SCC(=O)N(C)C)n1`: the inhibition was 0.21%.

As to `CCCNc1ncnc2sc(C)c(C)c12`, the inhibition is 99.7% (active).

Turning to `Cc1ccc(C(=O)N/C(=C\c2cccs2)C(=O)NCCc2ccccn2)cc1C`, the inhibition is -0.32%.

On to `Cc1cc(C)n2nc(C(=O)N(C)C(c3ccccc3)c3ccccc3)nc2n1`, for which the inhibition is 45.1% (active).

Regarding `COc1ccc(-c2cc(C(F)(F)F)nc(NCc3cccnc3)n2)cc1`, the inhibition is 6.81%.

On to `O=C(Nn1cnc2ccccc2c1=O)c1ccc([N+](=O)[O-])cc1Cl`, for which the inhibition was -17%.

With `CN(C)S(=O)(=O)c1cc(NC(=O)CN2C(=O)NC3(CCCc4ccccc43)C2=O)ccc1Cl` (stereo not drawn), the inhibition is 67.1% (active).

With `N#CC1=C(N)Oc2[nH]c(=S)[nH]c(=O)c2C12C(=O)Nc1ccccc12` (stereo not drawn), the inhibition was -26.7%.

Regarding `CCN(CCCNC(=O)CCn1c(=O)[nH]c2ccsc2c1=O)c1ccccc1`, the inhibition is -8.13%.

`C=CCN(CC=C)CCOc1ccccc1[N+](=O)[O-]`: the inhibition was -5.8%.

Regarding `Cc1cc(C)n(-c2nnc(N3CCN(c4ccccc4)CC3)nn2)n1`, the inhibition was 1.97%.

With `CC1CCC2(CC1)NC(=O)N(Cc1nnc(-c3cccs3)o1)C2=O` (stereo not drawn), the inhibition is -9.64%.

As to `CCCCN(C(=O)/C=C/c1ccco1)c1c(N)n(CC(C)C)c(=O)[nH]c1=O`, the inhibition is 7.93%.

Turning to `COc1cccc(C(=O)Oc2cc(C)[nH]c(=O)c2[N+](=O)[O-])c1`, the inhibition is 21.9%.

Take `CCN(CC)Cc1cc(C(C)=O)ccc1O`: the inhibition was 47.5% (active).

With `Cc1ccc(N2CCN(C3=NC(=O)/C(=C\c4cccs4)S3)CC2)cc1`, the inhibition was -36.9%.

For `O=S(=O)(/N=C(/Nc1ccccc1)c1ccccc1)c1cccs1`, the inhibition is 68.3% (active).

In the case of `CCc1cc2c(NC3CCCC3)ncnc2s1`, the inhibition is -4.12%.

For `COC(=O)C(=Nc1ccccc1)/C(C(=O)C(=O)N(C)c1ccccc1)=C(\O)c1ccc(Cl)cc1`, the inhibition is -20.7%.

With `CCCCSc1nnc(-c2ccc(NC(=O)CC)cc2)n1C`, the inhibition was 1.71%.

Turning to `COc1ccc(NC(=O)CN2C(=O)CSC2=O)cc1`, the inhibition was -1.6%.

On to `COCc1cc(C(C)=O)ccc1OC`, for which the inhibition is -4.6%.

For the compound `CC(Sc1nnc2c(n1)C1CCC2(C)C1(C)C)C(=O)Nc1ccccc1` (stereo not drawn), the inhibition was 70.7% (active).

Consider `CCOC(=O)N1CCC(=NNC(N)=O)CC1`, for which the inhibition was -34.9%.

For the compound `O=C(Cc1cccs1)Nc1nnc(SCc2ccc(F)cc2)s1`, the inhibition is -12.5%.

With `COc1ccc(CN2CCNC(=O)C2CC(=O)N(C)Cc2ccccn2)cc1OC` (stereo not drawn), the inhibition was -8.81%.

As for `CCCCC(CC)CNC(=O)C(=O)C1C(=O)Nc2ccccc21` (stereo not drawn), the inhibition is -10.1%.

On to `CCc1ccccc1NC(=S)N(CCN1CCCCCC1)Cc1ccco1`, for which the inhibition was -12.7%.

Regarding `CCCCN(CC(=O)NC(C)(C)C)C(=O)C(=O)Nc1ccc2c(c1)OCCO2`, the inhibition is -8.58%.

Regarding `CC(=O)NCCC(=O)Nc1cc(S(=O)(=O)N2CCOCC2)ccc1N1CCOCC1`, the inhibition was -13.3%.

Regarding `O=C(Nc1ccnc(-c2ccncc2)n1)c1cccs1`, the inhibition is -27.2%.

Turning to `CNC(=O)COC(=O)c1cc(-c2ccc(OC)cc2)nc2ccccc12`, the inhibition was -50.4%.

For `COc1ccc(CCNC(=O)CC2SC(=Nc3cc(C)cc(C)c3)NC2=O)cc1OC` (stereo not drawn), the inhibition is -40.4%.

`CCn1c(COc2ccccc2)nnc1SCC(=O)NCc1ccco1`: the inhibition is -14.4%.

For the compound `O=C(CCSc1ccccc1)N1CCN(c2ccccc2F)CC1`, the inhibition is -7.82%.

`Cn1c(=O)cc(OCCCC(=O)N2CCN(c3ccccn3)CC2)c2ccccc21`: the inhibition was -12.9%.

As to `COCCNC(=O)/C(C#N)=C/c1nc(N(C)C)n(-c2ccc(F)cc2)c1Cl`, the inhibition is 6.3%.

As to `OCCNCCOc1ccc(Cl)c(Cl)c1`, the inhibition is 75.2% (active).

Regarding `CCOC(=O)c1nc(C)n(-c2ccc(Cl)cc2Cl)n1`, the inhibition is -32.4%.

With `Cc1ccnc(NC(=O)CCCOc2ccccc2)c1`, the inhibition was 4.53%.

With `Cc1nc(-c2ccc(Cl)cc2)sc1C(=O)CBr`, the inhibition is 24.5%.

Regarding `CCCNC(=S)N1CCCC(c2nc3ccccc3[nH]2)C1` (stereo not drawn), the inhibition was -49%.

Take `COc1ccc(CS(=O)/C(Cl)=C(/Cl)C(=O)Nc2ccc(OC)nc2)cc1` (stereo not drawn): the inhibition is 99.4% (active).

On to `CN1CCN(CCCCOc2ccccc2-c2ccccc2)CC1`, for which the inhibition is -23.6%.

On to `CCn1c(SCC(=O)NCc2ccco2)nnc1-c1ccc(N)cc1`, for which the inhibition is 69.4% (active).

With `COc1ccc(C2/C(=C(/O)c3ccccc3)C(=O)C(=O)N2c2ncccn2)cc1OC` (stereo not drawn), the inhibition was -2.78%.

In the case of `COc1ccccc1CCNC(=O)c1cnccn1`, the inhibition is 70.2% (active).

For `O=C1/C(=C\c2ccccc2Cl)SC(=S)N1CCC(=O)N1CCCc2ccccc21`, the inhibition is -3.4%.

With `CC1=NN(C(C)C)C(=O)C1`, the inhibition was 53.9% (active).

As for `Cc1cccc(C(=O)NNC(=O)c2cccc([N+](=O)[O-])c2)c1`, the inhibition was -0.72%.

Take `O=C1CCCc2c1[nH]c1ccc(Br)cc21`: the inhibition is 71.4% (active).

With `Cc1ccc(OCC(=O)Nc2ccc(S(=O)(=O)Nc3ccccn3)cc2)cc1`, the inhibition is -18.7%.

As to `O=C(CCC(=O)Nc1ccccc1)N/N=C/c1ccccc1F`, the inhibition was -1.59%.

As for `CCNC(=S)NNC(=O)c1ccc2ncccc2c1`, the inhibition is 9.15%.

For `CCN1CCN(CC(=O)Nc2sc3c(c2C#N)CCC3)CC1`, the inhibition was 9.33%.

`COCc1ccc(C(=O)N2CCc3c([nH]c4ccccc34)C2c2ccccn2)s1` (stereo not drawn): the inhibition was 4.79%.

As for `O=C(/C=C/c1ccccc1Cl)Nc1ccc(S(=O)(=O)Nc2ncccn2)cc1`, the inhibition is -13.4%.

As to `CC1(c2ccccc2Cl)NC(=O)N(CC(=O)NC(=O)NCc2ccco2)C1=O` (stereo not drawn), the inhibition is 23.7%.

Consider `Nc1ccc(S(=O)(=O)Nc2nccc(/C=C/c3ccc(Br)s3)n2)cc1`, for which the inhibition was 11.1%.

Regarding `CCOC(=O)c1c(NC(=O)CSc2nnc(CNc3ccc(C)cc3C)o2)sc(C)c1C`, the inhibition was 74.5% (active).

For `COc1ccccc1CNC(=O)C1Cc2ccccc2C(=O)O1` (stereo not drawn), the inhibition was -3.67%.

`O=C(O)CCCCOn1ccnc1`: the inhibition is 2.16%.

With `Cc1ccc(C(c2nnnn2CS(=O)(=O)c2ccc(C)cc2)N2CCC(C(N)=O)CC2)cc1` (stereo not drawn), the inhibition was -22.9%.

In the case of `CC(=O)Oc1cccc(N2C(=O)CC(Nc3ccc(N4CCOCC4)cc3)C2=O)c1` (stereo not drawn), the inhibition is -16.6%.

For `COc1ccccc1CCNC(=O)CSc1nnc2ccc(-c3cccnc3)nn12`, the inhibition was 23.9%.

With `Cn1c(SCC(=O)N2CCCc3ccccc32)nc2ccccc2c1=O`, the inhibition is -1.81%.

Turning to `Cn1c(SCC(=O)Nc2cccc(NC(=O)c3cccs3)c2)nnc1-c1ccncc1`, the inhibition was 26.7%.

Regarding `O=C(CCCN1C(=O)c2cccc3cccc(c23)C1=O)N1CCN(Cc2ccc3c(c2)OCO3)CC1`, the inhibition is -25.6%.

Turning to `Oc1ccc(-c2nncn2-c2ccccc2)cc1`, the inhibition is -13.7%.

Take `COC(=O)C1=C(C)N(C)C(=O)NC1c1ccc([N+](=O)[O-])o1` (stereo not drawn): the inhibition is 4.38%.

For the compound `CC(=O)Nc1ccccc1Sc1ccc2c3c(cccc13)C(=O)N(c1ccc(C)cc1)C2=O`, the inhibition was 62.1% (active).

For `Cc1cc(C)n(Cc2cnc(N3CCOCC3)s2)n1`, the inhibition is 1.48%.

For the compound `O=C(O)c1ccc(NC(=O)c2cccs2)cc1`, the inhibition is -5.04%.

As for `O=C(Oc1cccc(N2C(=O)C3C4c5ccccc5C(c5ccccc54)C3C2=O)c1)c1ccco1` (stereo not drawn), the inhibition was 13.7%.

In the case of `CCOC(=O)N1CCN(C(=O)CSc2nc(C)nc3c2c(=O)n(C)c(=O)n3C)CC1`, the inhibition is -25%.

Consider `C=CCC(C(=O)c1ccccc1)[N+](C)(C)CC=C` (stereo not drawn), for which the inhibition is -21.6%.

Take `C=CCN(CC=C)C(=O)COC(=O)c1n[nH]c2ccccc12`: the inhibition was -73.3%.

For `COc1ccc(-n2nnnc2SCc2nc(N)nc(N3CCOCC3)n2)cc1`, the inhibition was 61.2% (active).

Turning to `CN(C)C(=O)c1nc2ccc(Cl)cn2c1CN1CCN(c2ncccn2)CC1`, the inhibition is -15.7%.

Take `CC(=O)NCCn1c(SCC(=O)Nc2ccc(C)cc2)nc2ccccc2c1=O`: the inhibition was -10.7%.

For the compound `Cn1c(-c2ccc(F)cc2)cnc1SCC(=O)NNC(=O)Cc1ccccc1`, the inhibition is -21.1%.

For `Cc1ccc(CNC(=O)c2cccnc2Cl)cc1`, the inhibition was -5.85%.

Regarding `CC(C)C(c1nnnn1CCc1ccccc1)N1CCN(C(=O)c2ccco2)CC1` (stereo not drawn), the inhibition was 20.3%.

Consider `CC(=O)c1ccc2c(ccc3ccccc32)c1`, for which the inhibition is 22.7%.

As for `CCc1nnc(NC(=O)CCCSc2nc3ccccc3[nH]2)s1`, the inhibition was -35.3%.

In the case of `O=C(O)CCC(=O)NCc1ccc2[nH]c3c(c2c1)CCCC3`, the inhibition is -12%.

Consider `COc1ccc(-c2[nH]ncc2CN(C)Cc2cccnc2)c(F)c1`, for which the inhibition is -5.34%.
